Assay outcomes deposited in PubChem by National Center for Advancing Translational Sciences (NCATS).
A selection: hits, their analogues and other compounds. The true share with any hit is near 1.5%.
TDP1 inh: blocks human tyrosyl-DNA phosphodiesterase 1. Potency, µM (titrated, usually from 130 µM), for the others: top-dose activity change, negative = inhibition, actives largely listed as inhibitors. AID 485290. recombinant TDP1, AlphaScreen DNA substrate cleavage. Q9NUW8. hit rate 0.28% among 350,000; also: potency is read from the fitted curve at half-maximal effect; nearly all actives have a fitted effect of over 40% in size
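Recombinant human Tdp1 (E. coli-expressed, 1 nM final) preincubated with compounds 15 min at room temperature, then 5'-biotin/3'-phosphotyrosine-FITC DNA substrate (15 nM final) added for 5 min. AlphaScreen beads (10 ug/ml final) added 10 min; cleavage lowers signal.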
WRN inhibitor: WRN helicase (human) inhibition; Potency, µM (highest dose often 114 µM), without a hit: at the top dose activity change, negative = inhibition, hits mostly inhibitors; hit rate 0.46% among 360,000; WRN helicase unwinding, fluorescent forked duplex, kinetic; AID 651768; also: potency is read from the fitted curve at half-maximal effect; nearly all actives have a fitted effect of over 55% in size
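Kinetic fluorescence helicase assay: unwinding of a quenched forked DNA duplex (100 nM final) with 2 mM ATP final raises red fluorescence (525/598 nm). Compounds sat 15 min at room temperature with 20 nM WRN beforehand.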
Tb PFK inh: inhibitors of T. brucei phosphofructokinase | O15648 | T. brucei PFK, ADP-Glo luminescence | Potency, µM (titrated, usually from 57.5 µM), inactives show top-dose activity, negative = inhibition, hits mostly inhibitors | hit rate 0.17% among 330,000 | AID 485367;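 also: potency is read from the fitted curve at half-maximal effect; 0% = uninhibited 1x PFK enzyme wells and -100% = no-enzyme wells; nearly all actives have a fitted effect of over 60% in size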
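ADP-Glo luminescence quantified ADP after 45 min at room temperature, with 1.25 nM T. brucei PFK, 0.1 mM ATP and 0.5 mM fructose-6-phosphate in pH 8.0 TEA buffer. qHTS titrations up to 57 µM; curves classified by quality.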
PGK inhibitor: blocks T. brucei phosphoglycerate kinase; P07378; PGK/GAPDH coupled, Kinase-Glo luminescence, 60 min; Potency, µM (highest dose often 57.5 µM), inactives show top-dose activity change, negative = inhibition, hits mostly inhibitors; hit rate 0.043% among 380,000; also: potency is read from the fitted curve at half-maximal effect; nearly all actives have a fitted effect of over 60% in size
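Recombinant glycosomal PGK reaction used 1,3-bisphosphoglycerate generated in-well by GAPDH (100nM final) in 100mM TEA pH 7.6, 5mM MgCl2, 0.01% Tween-20. After 60 minutes at room temperature, ATP was read by Kinase-Glo Plus luminescence end-point.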
PI5P4K alpha inh: PI5P4K alpha (human) kinase inhibition; max response, %; P48426; PI5P4Kalpha enzyme, ADP-Glo luminescence, 60 min; active compounds read low; hit rate 1.2% among 330,000; active = max response of -50% or lower; inconclusive = between -30% and -50%; inactive = -30% or higher; also: value at the top dose of about 77 µM
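Enzyme plus substrate dispensed, test compounds pinned in, then ATP (5 microM final) added. After 60 min at RT, ADP-Glo reagent 1 for 45 min and reagent 2 for 30 min preceded luminescence imaging.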
FEN1 inh: human FEN1 inhibition | AID 588795 | Potency, µM (top dose mostly 114 µM), for inactives: top-dose activity change, negative = inhibition, actives largely listed as inhibitors | hit rate 0.35% among 390,000 | P39748 | Recombinant FEN1 flap cleavage, fluorescence, 15 min; also: potency is read from the fitted curve at half-maximal effect; nearly all actives have a fitted effect of over 65% in size
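Quantitative HTS format: each compound was titrated, incubated with 10 nM nuclease for 15 min at room temperature, then challenged with flap substrate at 50 nM final. Signal change over 15 min gave concentration–effect curves.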
Active calls of the source: *; i = inactive; u = inconclusive; x = no result given; ! = not active in a repeat; [ ] = another dose, or the depositor's remark. Unless noted, calls follow the shape of the dose curve; as a rule, active = well fitted curve in the direction sought with a large enough effect; inconclusive = small, poorly fitted or top-dose-only effect, or another doubt; inactive = no such curve, though single readings can be large; an effect the other way counts as inactive or inconclusive. Unless noted, % is scaled to controls: 0 for no effect and ±100 for the full control effect.

SMILES	TDP1 inh	WRN inhibitor	Tb PFK inh	PGK inhibitor	PI5P4K alpha inh	FEN1 inh
Brc1ccc2c(ccc[n+]2CCc2ccccc2)c1	x	x	x	x	x	16%
O=c1[nH]cc(CCc2ccccc2)c2ncncc12	1%	x	x	x	x	-11%
C#CCOCCOCCOCCNc1nc(N2CCN(C(=O)CCCCCCCCCCNC(=O)[C@H]([C@@H](C)CC)n3cc(CCCCN=C(N)N)nn3)CC2)nc(N2CCN(C(=O)CCCCCCCCCCNC(=O)[C@H](CCCCN)n3cc(C[C@@H](C)CC)nn3)CC2)n1	0%	x	-7%	x	x	x
Cc1c(CCO)sc[n+]1CC(=O)c1ccccc1	x	x	x	x	x	23%
Cc1ccc(NC(=S)NNc2ccc(C(=O)O)cc2[N+](=O)[O-])cc1C	x	-35%	x	u	-7	0%
COc1cc(OC)c(C#N)c(S(=O)(=O)Cc2ccccc2)c1	-1%	-4%	2%	-1%	-15	-6%
C#CCOCCOCCOCCNc1nc(N2CCN(C(=O)CCCCCCCCCCNC(=O)[C@H]([C@@H](C)CC)n3cc(CCCCCN)nn3)CC2)nc(N2CCN(C(=O)CCCCCCCCCCNC(=O)[C@@H]([C@H](C)O)n3cc(C)nn3)CC2)n1	7%	56µM*	u	11%	u	56µM*
N#CC1=C(N)SC(N)=C(C#N)C1Cc1ccccc1	4%	-21%	-6%	-10%	-52*	-21%
C[C@@H]1/C=C\CC(=O)OC[C@H](C)C(=O)N[C@@H](Cc2ccccc2)C(=O)OC1	5%[21 µM]	x	x	x	x	x
CCOc1cc([N+](=O)[O-])cc(/C=C2/NC(=O)N(Cc3ccccc3F)C2=O)c1O	x	-1%[11.6 µM]	1%	-15%	-77*	-26%
Cc1ccc(NC(=O)CN2C(=O)S/C(=C\c3ccc(-c4cccc(C(=O)O)c4C)o3)C2=O)cc1	x	x	3%	x	x	x
N#CC1=C(N)SC(N)=C(C#N)C1c1ccc(C(F)(F)F)cc1	7%	x	-8%	x	x	x
COc1cc(/C=C2\SC(=S)N(C(C(=O)O)c3ccccc3)C2=O)ccc1O (centres undefined)	4%	50µM*	-23%	i	-19	-26%
CCOC1=C2[C@H](c3ccc(CC)cc3)N(S(=O)(=O)c3ccc(C)cc3)C[C@H]2C(C#N)(C#N)C(C#N)(C#N)C1	x	-6%	x	x	u	x
O=C(COc1ccccc1[N+](=O)[O-])Nc1cc(Cl)ccc1C(=O)O	5%	-6%	14%	i	-55*	-1%
Cc1cc(O)c(C(=O)/C=C/c2ccc(Cl)cc2)c(=O)o1	x	-20%	-2%	-9%	-69*	-9%
CCc1ccc(N2CC(C(=O)Nc3nc4ccc(S(C)(=O)=O)cc4s3)CC2=O)cc1 (centres undefined)	x	2%	-3%	-1%	-8	-19%
Cc1ccc(O)c(N=Cc2cc(Cc3ccccc3)cc([N+](=O)[O-])c2O)c1	11%	u	-9%	-17%	-64*	u
Cc1ccc(/C=C/C(=O)O)cc1S(=O)(=O)N1CCc2ccccc2C1	6%	3%[57.1 µM]	-1%	i	u	-13%
Cc1n[nH]c2c([N+](=O)[O-])c(=O)[nH]c(=O)n12	x	-6%	x	2%	-67*	-2%
CC(C)(C)c1ccc(C(=O)OCC(=O)NCc2ccco2)cc1	1%	1%	0%	i	5	-7%
Cc1cccc(N2C(=O)C=CC2=O)c1	x	45µM*	x	-1%	-11	2%
O=C(CSc1nnnn1-c1ccccc1)NC(=O)NCc1ccco1	-2%	-20%[11.6 µM]	-8%	-3%	-60*	-7%
O=C(OCc1ccccc1)c1ccccc1O	79µM*	8%	-2%	-7%	-1	-15%
N[C@@H](C(=O)O)c1ccc(C(=O)O)c(C(=O)O)c1	40µM*!	x	x	x	x	x
SMILES	TDP1 inh	WRN inhibitor	Tb PFK inh	PGK inhibitor	PI5P4K alpha inh	FEN1 inh
O=C(Cc1csc(N2CCOCC2)n1)N/N=C/c1ccc(O)c(O)c1O	u	22µM*	-17%	-7%	-60*	u
OC(C1=C/C(=C\c2ccncc2)c2ccccc21)c1ccncc1 (centres undefined)	x	x	x	x	x	2%
O=C1NC(=S)SC1=Cc1ccc2c(c1)OCO2	x	-10%	x	-6%	-78*	0%
O=C1S/C(=C\C=C\c2ccco2)C(=O)N1c1ccc(O)cc1	0%	u	u	-1%	-87*	-14%
CCCn1c(SCC(=O)NC(=O)NCc2ccco2)n[nH]c1=O	45µM*	x	u	x	x	x
COC(=O)c1ccc(CCc2cc(O)ccc2O)cc1	x	56µM*	x	-10%	u	-1%
O=C(O)c1cccc(N2C(=O)/C(=C/c3ccc(SCc4ccc(Cl)cc4)o3)SC2=S)c1	x	18µM*	18%	35µM*	-73*	u
O=c1[nH]c(=O)c2[nH]c(=S)n(-c3ccccc3)c2[nH]1	x	-2%	x	-8%	-56*	-3%
COc1cc(C2CC(=O)Nc3c2c(=O)[nH]c2ncnn32)ccc1O (centres undefined)	1%	x	x	i	x	6%
O=C(O)CCc1c2ccc(=O)c(O)c-2oc2c(O)c(O)ccc12	x	x	x	x	x	1.4µM*
CC(C)(C)NC(=O)C(c1ccccc1)n1c(=O)c(-c2ccco2)nc2ccccc21 (centres undefined)	x	-11%	x	x	-54*	x
CN(C)c1ccc(/C=C/c2ccc3cc(N)ccc3n2)cc1	x	x	x	x	x	-1%
Oc1c(Cl)cc(Cl)cc1C=Nc1ccc(Br)cc1	0%	-28%	-14%	-9%	-55*	-9%
Cc1nn2c(=S)[nH]nc2[nH]c1=O	3%	u	u	-4%	-53*	-6%
Cc1ccc(/C=C/C(=O)O)cc1S(=O)(=O)Nc1ccccc1C(=O)O	x	2%[11.6 µM]	u	-1%	-53*	4%
O=c1ccc(NS(=O)(=O)c2ccccc2Cl)cn1Cc1ccc(Cl)c(Cl)c1	6%	2%	-14%	-7%	-5	71µM*
CC(C)=CCc1c(O)cc(O)c2c1OC(c1ccc(O)cc1)CC2=O (centres undefined)	x	-7%	x	i	-63*	3%
CCc1c(C(C)S(=O)(=O)c2ccc(C)cc2)[nH]c(=O)n1-c1ccc(C)cc1 (centres undefined)	6%	-18%	-5%	-6%	0	1%
O=c1[nH]c(/C=C\c2ccccc2F)nc(O)c1[N+](=O)[O-]	x	-10%	0%	-1%	-72*	-14%
Nc1ncnc2c1nc(Sc1ccc(Cl)cc1)n2[C@H]1OC2COP(=O)(O)O[C@H]2[C@@H]1O (some centres undefined)	x	x	x	x	x	-5%
COc1cccc(NC(=O)CN(C)C(=O)c2cc3c(s2)CCC(C)C3)c1 (centres undefined)	x	-7%	7%	-10%	5	-13%
Cc1ccc2c(=O)cc(C(=O)NCCc3ccc(S(N)(=O)=O)cc3)oc2c1	x	u	-22%	-10%	-78*	-21%
Cc1ccc2oc(-c3cc(NC(=O)c4oc5ccccc5c4C)ccc3Cl)nc2c1	3%[2.28 µM]	x	x	0%	x	-2%
